Source: PubChem
Only some compounds are listed: those with a hit (about 19% of all), similar ones and a draw of the others.
IL-1B inflam inh: blocks inflammasome-driven IL-1 beta release | AID 743279 | 360,000 compounds, 4.7% hits | THP-1 LPS/ATP IL-1B secretion, AlphaLISA, 16 h; active compounds read low | activity change, % at 57.5 µM; in the data active = activity change below about -50%; inconclusive = mostly about -30% to -49%
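Secreted IL-1B measured by AlphaLISA bead assay after 16 h compound exposure of THP-1 cells; compounds (final up to 57.5 uM) added 1 h before LPS (250 ng/mL) and ATP (1.25 mM) stimulation; lower signal means less secretion.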
Giardia kill: kills Giardia lamblia; activity change, % at 7.66 µM, hits read low; Giardia lamblia trophozoite viability; 340,000 compounds, 0.15% hits; in the data active = activity change below about -80%; inconclusive = between about -30% and that limit;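 also: parasites exposed to compound for two days anaerobically before the ATP read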
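Luminescence from cellular ATP indicates surviving trophozoites (100 cells/well) following 48 hrs anaerobic compound treatment at 37 deg C; signal develops 15-30 min at room temperature.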
DT40 TDP1 CPT: DT40-hTDP1 cell growth loss with CPT; 420,000 compounds, 12% hits; Potency, µM (top dose mostly 46.2 µM), hits mostly inhibitors; chicken DT40 Tdp1-/-;hTDP1 cells + 20 nM CPT, ATP luminescence, 48 h; AID 686979; also: nearly all actives have a fitted effect of over 55% in size
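Cell growth measured by CellTiter-Glo luminescence after a minimum 48 h, 37 C compound exposure with 20 nM CPT in Tdp1-knockout DT40 cells stably expressing hTDP1, seeded 400/well; qHTS titration format.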
TDP1 cell noCPT: qHTS for Inhibitors of human tyrosyl-DNA phosphodiesterase 1 (TDP1): qHTS in cells in absence of CPT. DT40 Tdp1-/- hTDP1 cells, no CPT, ATP luminescence, 48 h. AID 686978, 2013. Potency, µM (top dose mostly 46.2 µM), usual class: inhibitors. 420,000 compounds, 15% hits; also: nearly all actives have a fitted effect of over 55% in size
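Growth kinetics read by CellTiter-Glo luminescence after ≥48 hr at 37 °C. Cells: DT40 Tdp1-/- stably carrying human TDP1, 400 per well, compound exposure in the absence of CPT (DMSO vehicle).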
TDP1 inh: blocks human tyrosyl-DNA phosphodiesterase 1; 350,000 compounds, 0.28% hits; Q9NUW8; AID 485290; recombinant TDP1, AlphaScreen DNA substrate cleavage; Potency, µM (doses to about 130 µM), usual class: inhibitors; also: nearly all actives have a fitted effect of over 40% in size
Target sequence (Q9NUW8 whole entry, looked up): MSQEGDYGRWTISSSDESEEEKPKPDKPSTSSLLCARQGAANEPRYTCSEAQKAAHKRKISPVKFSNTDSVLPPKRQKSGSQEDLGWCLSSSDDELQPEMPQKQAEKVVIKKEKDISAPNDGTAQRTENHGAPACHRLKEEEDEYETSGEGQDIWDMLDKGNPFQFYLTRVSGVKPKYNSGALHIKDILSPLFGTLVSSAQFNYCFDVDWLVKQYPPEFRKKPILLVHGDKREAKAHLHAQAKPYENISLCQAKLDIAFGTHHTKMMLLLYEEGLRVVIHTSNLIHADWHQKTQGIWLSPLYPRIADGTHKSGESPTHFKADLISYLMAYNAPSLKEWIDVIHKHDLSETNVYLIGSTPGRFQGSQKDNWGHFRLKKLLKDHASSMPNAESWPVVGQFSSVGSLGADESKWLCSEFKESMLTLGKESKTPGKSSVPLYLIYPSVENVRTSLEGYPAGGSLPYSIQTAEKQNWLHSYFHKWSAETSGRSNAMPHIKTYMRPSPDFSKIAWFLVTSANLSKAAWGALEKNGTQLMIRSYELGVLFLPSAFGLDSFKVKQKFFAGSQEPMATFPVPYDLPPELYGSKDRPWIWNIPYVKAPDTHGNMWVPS
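Signal: AlphaScreen proximity between streptavidin donor and anti-FITC acceptor beads on intact substrate. Reaction: Tdp1 1 nM, substrate 15 nM final, 5 min RT after 15 min compound preincubation.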
ELG1 repair inh: ELG1-dependent DNA repair inhibition | Potency, µM (series often up to 46.1 µM), most hits filed as inhibitors | 330,000 compounds, 2.3% hits | HEK293T ELG1-luciferase reporter, luminescence, 16 h; DNA damage induced by 5-fluorouridine; also: nearly all actives have a fitted effect of over 55% in size
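Overnight (16 hr) co-exposure of 2,000 cells/well to 5-fluorouridine and compound at 37 °C preceded detection. Luciferase was quantified via ONE-Glo luminescence; loss of signal denotes inhibition.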
Numbers stand for hits; . = inactive; ? = inconclusive; / = no result shown; ! = a repeat was not active. Unless noted, calls follow the shape of the dose curve; as a rule, active = well fitted curve in the direction sought with a large enough effect; inconclusive = small, poorly fitted or top-dose-only effect, or another doubt; inactive = no such curve, though single readings can be large; an effect the other way counts as inactive or inconclusive.

SMILES | IL-1B inflam inh | Giardia kill | DT40 TDP1 CPT | TDP1 cell noCPT | TDP1 inh | ELG1 repair inh
CN1CCc2c(OCC(=O)N3CCC(Cc4ccccc4)CC3)cccc2C1=O | ? | . | 20.6µM | 18.4µM | . | 9.2µM
CCC(C)N(C(=O)CSc1nc(-c2cccs2)nc2ccccc12)C1CCS(=O)(=O)C1 (stereo not given) | -82.8 | . | ? | 16.4µM | / | /
CCOC(=O)c1[nH]c2c(c1C)C(=O)CC(c1ccc(OCC)c(OC)c1)C2 (stereo not given) | . | . | . | ? | . | .
O=c1c(-c2ccc(Cl)cc2)nc2cnc(N3CCNCC3)nc2n1Cc1ccc(F)cc1 | / | / | 6.51µM | 9.2µM | / | /
COc1cc2c(cc1OC)[C@@H](NC(=O)C(C)C)[C@H](OCc1ccccc1)C2 | . | . | . | . | . | .
CC(C)C(=O)Nc1c(-c2cccc(Cl)c2)c(=O)c2ccccc2n1C | . | . | 18.4µM | 23.1µM | / | .
CN(C)CCNc1nc(-c2ccccc2CO)c2sccc2n1 | . | / | . | . | / | /
O=C(NCc1cccc(F)c1)c1cccc2c1C(=O)c1ccc(N3CCC(Cc4ccccc4)CC3)cc1S2(=O)=O | . | . | . | ? | . | .
COc1ccc(NC=O)c(C(=O)CCNC(C)=O)c1 | / | / | / | / | . | /
CC(NCC(=O)Nc1cc(S(=O)(=O)N2CCOCC2)ccc1N1CCOCC1)c1ccco1 (stereo not given) | . | . | . | . | . | .
COC(=O)[C@@]12C[C@@H](CC(=O)NCC34CC5CC(CC(C5)C3)C4)C(=O)N(Cc3cccc4ccccc34)C1=CCC(C)(C)C2 | . | / | ? | ? | / | /
S=C(NCCCc1cnc[nH]1)NCCCN(Cc1ccc(Cl)cc1)c1ncc(Br)cn1 | / | . | 13µM | 7.9µM | / | /
CCOC(=O)c1cc(-c2c(Cl)cccc2Cl)no1 | . | . | . | . | . | 13µM
COC(=O)c1cc(NC(=O)c2cc(-c3ccccc3Cl)oc2C(F)(F)F)ccc1N1CCOCC1 | ? | . | ? | 20.6µM | . | ?
O=C(Nc1cc2c(cc1C(=O)O)OCCCO2)c1ccc(F)cc1F | . | . | . | . | / | ?
COc1ccc(/C=C/C(=O)NCCN2CCOCC2)cc1OC | . | . | ? | 21µM | . | .
CCOc1ccc(/C=N/OCC(=O)NCc2ccco2)cc1 | . | . | ? | 23µM | . | .
C=C1CCN([C@@H](CC(C)C)C(=O)NCc2ccc(Cl)cc2)S(=O)(=O)c2ccccc21 | . | . | ? | ? | / | /
O=C(NOC[C@H](O)CO)c1ccc(F)c(F)c1Nc1ccc(I)cc1F | / | / | . | . | / | /
c1ccc(Oc2ccc(-c3cc(NCCc4cccnc4)n4nccc4n3)cc2)cc1 | . | / | ? | . | / | /
NC(=O)c1ccc(Cn2c(C(=O)c3cc(Cl)c(N)c(Cl)c3)c3ccccc3[n+]2[O-])cc1 | . | . | ? | ? | / | .
CC1CCCN(c2nc(-c3ccccc3O)nc3ccccc23)C1 (stereo not given) | / | / | . | ? | / | /
CCn1ncc(Br)c1C(=O)N(C)C12CC3CC(CC(C3)C1)C2 | . | . | ? | ? | . | ?
COCCN(C(=O)COC(=O)c1ccccc1Nc1ccccc1)c1c(N)n(Cc2ccccc2)c(=O)[nH]c1=O | -53 | . | 21µM | ? | / | ?
CC(C)c1ccc(CNc2nc(-c3ccco3)nn2C(=O)c2ccc([N+](=O)[O-])cc2)cc1 | / | / | ? | ? | . | /
SMILES | IL-1B inflam inh | Giardia kill | DT40 TDP1 CPT | TDP1 cell noCPT | TDP1 inh | ELG1 repair inh
CCCNC(=O)c1c[nH]c2ccc(S(=O)(=O)N(C)c3ccc(OCC)cc3)cc2c1=O | . | . | ? | 23µM | . | ?
CCOC(=O)N1CCC(NC(=O)c2cnn(-c3ccc(C)cc3)c2-n2cccc2)CC1 | / | / | ? | 25.9µM | . | /
CSc1cccc(NC(=O)Nc2ccccc2OCc2cc(=O)n3cc(C)ccc3n2)c1 | / | / | 23µM | 21µM | . | /
COc1ccccc1-c1c(NC(=O)C(C)C)n(C)c2ccccc2c1=O | . | . | ? | . | . | .
COC(=O)[C@@]1(Cc2ccc(F)cc2)[C@H]2c3cc(C(=O)N4CCCC4)n(Cc4ccc(S(C)(=O)=O)cc4)c3C[C@H]2CN1C(=O)c1ccccc1 | . | / | ? | 18µM | . | /
COc1ccc(NC(=O)C2(C)Cc3c(-c4ccccc4)ccnc3O2)cn1 (stereo not given) | . | / | 5.8µM | 6.5µM | / | /
Cc1ccc(S(=O)(=O)N(C)C)cc1NC(=O)C(C)N(C)Cc1sccc1C (stereo not given) | ? | . | 18µM | 21µM | / | .
Cc1ccc(C)c(N2CCN(S(=O)(=O)c3csc(C(N)=O)c3)CC2)c1 | . | . | 16µM! | ? | . | ?
COc1cc2c(NC3CCN(C(C)C)CC3)nc(N3CCCN(C)CC3)nc2cc1OCCOCCN(C)C | / | / | 7.1µM | 14µM | / | /
O=C(NCc1nc2ccccc2[nH]1)C1=C[C@@H](C2CCCCC2)C[C@@H](OCCCCO)O1 | . | . | 21µM | 15µM | / | ?
Cc1ccc2occ(CC(=O)N(Cc3ccc(C(C)C)cc3)C3CCS(=O)(=O)C3)c2c1 (stereo not given) | / | / | ? | ? | . | /
C#CCSc1nc2sc3c(c2c(=O)n1C)CCC3 | . | . | . | . | / | ?
CCc1nc2ccc(C(=O)NCCOc3ccc(OC)cc3)cn2c1N(C)Cc1cccs1 | -52 | / | ? | ? | / | /
CCCc1ccc(O)c(N=Cc2cc(Br)cc(OCC)c2O)c1 | . | . | 3.7µM | 2.6µM | . | ?
Fc1cc(Cl)cc2ccc(-c3ccccc3)nc12 | . | / | . | . | / | /
Cc1ccc(OCCSc2nc3ccc(NC(=O)c4ccc(F)cc4)cc3s2)cc1 | / | / | ? | ? | . | /
COc1ccccc1-c1cnc(C(O)c2ccc(Cl)c(Cl)c2)[nH]1 (stereo not given) | . | / | ? | 16.4µM | / | /
O=S(=O)(c1ccc(SCc2ccccc2)nc1)N1CCCCC1 | . | . | . | . | . | .
COc1cccc(N2C(=O)c3ccccc3C2=O)n1 | / | / | / | / | . | /
CN(C)S(=O)(=O)c1ccc(C(=O)Nc2cc3c(cc2C(=O)O)OCCCO3)cc1 | . | . | . | . | . | .
O=C1C=CC(=Nc2ccc3c(c2)Cc2cc(F)ccc2-3)O1 | . | . | 5.17µM | 7.31µM | / | /
Cc1ccc(NS(=O)(=O)c2ccc(-n3cccn3)cc2)c(Cl)c1 | . | / | ? | ? | / | /
OCC[C@@H]1C[C@H](O)[C@@H](O)[C@]2(OCc3ccccc32)O1 | . | . | . | . | / | .
COC(=O)CCCC(=O)N1CCCC(C(=O)c2ccc(OC)cc2C)C1 (stereo not given) | . | . | . | . | . | .
CN(C)C(=O)c1cn(-c2ccccc2)nc1-c1cccc([N+](=O)[O-])c1 | . | . | . | . | . | ?
CCN(CC)CCCNc1nc(-c2ccccc2)nc2ccccc12 | / | . | ? | ? | . | ?
CC(=O)c1ccc(N2CCN(C(=O)COc3ccc4c(c3)CCC4)CC2)cc1 | . | . | ? | . | / | .
O=C(NCc1ccccc1Cl)[C@@H]1CCCN1S(=O)(=O)c1ccc(Cl)cc1 | -51 | . | ? | 16µM | . | .
O=C1N(Cc2cccc(Cl)c2)C[C@@H]2C[C@@H](c3cccc4cccnc34)N3CCC[C@@]123 | . | . | ? | ? | . | .
Cc1ccccc1Cn1c(Oc2ccccc2F)nc2c1c(=O)n(C)c(=O)n2C | / | / | . | . | . | /
